Source: PubChem BioAssay (Tox21)
Records with an inconclusive call do not appear. Where a call stands in place of a potency, no number is given. Unmarked numbers belong to inactive results. Calls of active or inactive are those of the source. Calls come from the whole dose curve; as a rule, active = well fitted cell-killing curve with a large enough effect in the repeat runs; inconclusive = weak or mixed curves, or effect the other way; inactive = flat fitted curve, though single readings scatter.

Legend:
[1] = cAMP Responsive Elements (CRE) small molecule antagonists, cell-based qHTS assay: qHTS cell viability counter screen (AID 2060913); note: nearly all actives have a fitted effect of over 40% in size; note: potency is the fitted concentration of half-maximal effect
Procedure, shortened: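 Cytotoxicity counter screen multiplexed with the CRE-bla antagonist read: HEK293T cells in DMEM with dialyzed FBS and 25 mM HEPES were treated 3 hrs under 0.25 uM final NKH477, then viability measured by CellTiter-Glo luminescence.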

[2] = cAMP Responsive Elements (CRE) small molecule agonists, cell-based qHTS assay: qHTS cell viability counter screen (AID 2060914);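 note: viability read after 3 h of compound exposure; nearly all actives have a fitted effect of over 50% in size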
Procedure, shortened: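 CRE-bla HEK 293T cells, plated 18 h at 37 °C, were exposed to compounds for 3 h at 37 °C/5% CO2. Viability was then measured in the same wells by CellTiter-Glo luminescence after 30 min at room temperature.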

| SMILES | Potency [1] | Potency [2] | viability change, negative = cytotoxic [1] | activity change, negative = cytotoxicity [2] |
| --- | --- | --- | --- | --- |
| CC(C)Nc1ccc(Nc2ccccc2)cc1 | 50.8 µM (active) | inactive | – | – |
| [O]=[Cd] | inactive | inactive | – | – |
| O=CNC(N1CCN(C(NC=O)C(Cl)(Cl)Cl)CC1)C(Cl)(Cl)Cl (stereo not given) | inactive | inactive | – | – |
| Nc1ccc([N+](=O)[O-])cc1N | inactive | inactive | – | – |
| C[C@]12CC[C@H]3[C@@H](CCC4=CC(=O)CC[C@@]43C)[C@@H]1CC[C@@H]2C(=O)O | inactive | inactive | – | – |
| CCOP(=S)(OCC)Oc1ncn(-c2ccccc2)n1 | inactive | inactive | – | – |
| CCOP(=O)(OCC)Oc1nc(Cl)c(Cl)cc1Cl | inactive | inactive | – | – |
| COc1cccc(C(=O)NN(C(=O)c2cc(C)cc(C)c2)C(C)(C)C)c1C | inactive | inactive | – | – |
| OC(Cc1ccccc1Cl)(Cn1cncn1)C1(Cl)CC1 (stereo not given) | inactive | inactive | – | – |
| c1ccc(N=NNc2ccccc2)cc1 | inactive | inactive | – | – |
| O=C(O)C(Cl)(Cl)Br | inactive | inactive | – | – |
| CS(=O)(=O)c1cc(C(F)(F)F)ccc1C(=O)c1cnoc1C1CC1 | inactive | inactive | – | – |
| O=C(Oc1ccc(Br)cc1)N1CCN2CCC1CC2 | inactive | inactive | – | – |
| CCOC(=O)Cc1ccccc1 | inactive | inactive | – | – |
| O=C(O)CC(O)(CC(=O)O)C(=O)O | inactive | inactive | – | – |
| COc1cc(OC)nc(NC(=O)NS(=O)(=O)c2ncccc2C(=O)N(C)C)n1 | inactive | inactive | – | – |
| CCOC(=O)C(Cl)Cc1cc(-n2nc(C)n(C(F)F)c2=O)c(F)cc1Cl (stereo not given) | inactive | inactive | – | – |
| ClC(Cl)=C(c1ccc(Cl)cc1)c1ccc(Cl)cc1 | inactive | inactive | – | – |
| O=C(Cl)c1ccccc1F | inactive | inactive | – | – |
| O=[N+]([O-])c1ccc(CCl)cc1 | inactive | inactive | – | – |

| SMILES | Potency [1] | Potency [2] | viability change, negative = cytotoxic [1] | activity change, negative = cytotoxicity [2] |
| --- | --- | --- | --- | --- |
| CNc1cnn(-c2cccc(C(F)(F)F)c2)c(=O)c1Cl | inactive | inactive | – | – |
| C1=Cc2cccc3cccc1c23 | inactive | inactive | – | – |
| C[C@@H]1CC2=CC(=O)CC[C@@H]2[C@H]2CC[C@@]3(C)[C@@H](CC[C@]3(C)O)[C@@H]21 | inactive | inactive | – | – |
| N#CC(c1ccccc1)c1ccccc1 | inactive | inactive | – | – |
| CNC(=O)Oc1cc(C)cc(C(C)C)c1 | inactive | inactive | – | – |
| Oc1ccc(Cl)cc1Cl | inactive | inactive | – | – |
| COC(C)(C)C | inactive | inactive | – | – |
| ClCc1ccccc1 | inactive | inactive | – | – |
| Oc1ccc([C@H]2CNCc3c2ccc(O)c3O)cc1O | inactive | inactive | – | – |
| CCCCOC(C)=O | inactive | inactive | – | – |
| Cc1nc2ccccc2c(=O)n1-c1ccccc1Cl | inactive | inactive | – | – |
| OCC1CO1 (stereo not given) | inactive | inactive | – | – |
| CC(C)CCCCCCOC(=O)c1ccccc1C(=O)OCCCCCCC(C)C | inactive | inactive | – | – |
| CN(C)c1ccc(C(=O)c2ccc(N(C)C)cc2)cc1 | inactive | inactive | – | – |
| CC(c1ccc(O)cc1)c1ccc(O)cc1 | inactive | inactive | – | – |
| CCSC(=O)N(CC)C1CCCCC1 | inactive | inactive | – | – |
| CC(=O)C=C(C)C | inactive | inactive | – | – |
| CCCN(CCC)CCc1c[nH]c2ccccc12 | inactive | inactive | – | – |
| C=C(C)[C@@H]1CC=C(C=O)CC1 | inactive | inactive | – | – |
| CC(C)(O)C#N | inactive | inactive | – | – |

| SMILES | Potency [1] | Potency [2] | viability change, negative = cytotoxic [1] | activity change, negative = cytotoxicity [2] |
| --- | --- | --- | --- | --- |
| Sc1ccccc1 | inactive | inactive | – | – |
| CC(C)CC(N(C)C)C1(c2ccc(Cl)cc2)CCC1 (stereo not given) | inactive | inactive | – | – |
| CNC(=O)O/N=C(/CSC)C(C)(C)C | inactive | inactive | – | – |
| O=C(CCCCl)c1ccc(F)cc1 | inactive | inactive | – | – |
| O=P(O)(O)CN(CP(=O)(O)O)CP(=O)(O)O | inactive | inactive | – | – |
| Cc1cc(=O)[nH]o1 | inactive | inactive | – | – |
| CC(=O)CCC(C)=O | inactive | inactive | – | – |
| Fc1cccc(Cl)c1CCl | inactive | inactive | – | – |
| O=S(=O)(O)F | inactive | inactive | – | – |
| N#CSCc1ccccc1 | inactive | inactive | – | – |
| CCN(CC)CCOC(=O)C(O)(c1ccccc1)c1ccccc1 | inactive | inactive | – | – |
| CCN | inactive | inactive | – | – |
| Brc1c(Br)c(Br)c(Br)c(Br)c1Br | – | – | 0.231% [at 8.39 µM] | 7.31% [at 8.39 µM] |
| O=c1[nH]c(Cl)c(Cl)cc1Cl | inactive | inactive | – | – |
| COc1cccc(C(=O)CCN[C@@H](C)[C@H](O)c2ccccc2)c1 | inactive | inactive | – | – |
| Nc1ccccc1C(=O)O | inactive | inactive | – | – |
| CCCCOC(=O)c1ccccc1C(=O)OCc1ccccc1 | inactive | inactive | – | – |
| ClCCOCCCl | inactive | inactive | – | – |
| CC1=NNC(=O)N(/N=C/c2cccnc2)C1 | inactive | inactive | – | – |
| CCCCCCCCCCCCOS(=O)(=O)O | inactive | inactive | – | – |
